Measurements as given in PubChem BioAssay AID1159580 (chemical genetic matrix, 2015).
About 2,000 (36%) of roughly 5,500 compounds were called active. Roughly 18% stayed inconclusive and do not appear here. No stated cut-off is given here; in the data, active means normalized growth mostly below about 0.91 (no sharp cut-off); inconclusive means no clear call, values can overlap the other calls; inactive means mostly above about 0.92. Some of the results follow.

Assay: chemical genetic growth profiling, strain panel (AID 1159580);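 further: tested at 20 µM; growth read once vehicle control cultures reached saturation at 30 °C; 1 = growth at the plate median or of vehicle wells; lower values mean less growth of the strain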
Details: growth OD

Measured: normalized growth

O=C(O)c1c2ccccc2cc2ccccc12
inactive: S. cerevisiae deletion strains, locus YJR043C, strain POL32, active compounds read low 1.04 | S. cerevisiae deletion strains, locus YJR075W, strain HOC1, active compounds read low 1.01 | S. cerevisiae deletion strains, locus YKL009W, strain mrt4, active compounds read low 0.989 | S. cerevisiae deletion strains, locus YKL068W, active compounds read low 0.971 | S. cerevisiae deletion strains, locus YKL085W, strain MDH1 (second series), active compounds read low 0.958 | S. cerevisiae deletion strains, locus YKL085W, strain MDH1, active compounds read low 0.958 | S. cerevisiae deletion strains, locus YKL160W, strain elf1, active compounds read low 0.991 | S. cerevisiae deletion strains, locus YKL190W, strain CNB1, active compounds read low 1.02 | S. cerevisiae deletion strains, locus YKR001C, strain vps1, active compounds read low 0.981 | S. cerevisiae deletion strains, locus YKR026C, strain gcn3, active compounds read low 1 | S. cerevisiae deletion strains, locus YKR091W, strain srl3, active compounds read low 0.986 | S. cerevisiae deletion strains, locus YLL001W, strain dnm1, active compounds read low 1 | S. cerevisiae deletion strains, locus YLL026W, active compounds read low 0.996 | S. cerevisiae deletion strains, locus YLL041C, strain sdh2, active compounds read low 0.992 | S. cerevisiae deletion strains, locus YLR027C, strain aat2, active compounds read low 0.999 | S. cerevisiae deletion strains, locus YLR039C, strain RIC1, active compounds read low 1.04 | S. cerevisiae deletion strains, locus YLR058C, strain SHM2, active compounds read low 1.02 | S. cerevisiae deletion strains, locus YLR102C, strain apc9, active compounds read low 0.983 | S. cerevisiae deletion strains, locus YLR221C, strain rsa3, active compounds read low 0.973 | S. cerevisiae deletion strains, locus YLR258W, strain gsy2, active compounds read low 0.992 | S. cerevisiae deletion strains, locus YLR262C, strain YPT6 (second series), active compounds read low 0.976 | S. cerevisiae deletion strains, locus YLR262C, strain YPT6, active compounds read low 1.03 | S. cerevisiae deletion strains, locus YLR268W, strain sec22, active compounds read low 0.986 | S. cerevisiae deletion strains, locus YLR320W, strain mms22, active compounds read low 1 | S. cerevisiae deletion strains, locus YLR330W, strain CHS5, active compounds read low 1.02 | S. cerevisiae deletion strains, locus YLR342W, strain FKS1 (second series), active compounds read low 0.971 | S. cerevisiae deletion strains, locus YLR342W, strain FKS1, active compounds read low 1 | S. cerevisiae deletion strains, locus YLR357W, strain rsc2, active compounds read low 1.06 | S. cerevisiae deletion strains, locus YLR370C, strain arc18, active compounds read low 0.998 | S. cerevisiae deletion strains, locus YLR371W, strain rom2, active compounds read low 0.992 | S. cerevisiae deletion strains, locus YLR384C, strain iki3, active compounds read low 0.992 | S. cerevisiae deletion strains, locus YLR418C, strain cdc73, active compounds read low 0.96 | S. cerevisiae deletion strains, locus YML016C, strain PPZ1, active compounds read low 1.01 | S. cerevisiae deletion strains, locus YML032C, strain rad52, active compounds read low 0.954 | S. cerevisiae deletion strains, locus YML120C, strain ndi1, active compounds read low 0.965 | S. cerevisiae deletion strains, locus YML124C, strain tub3, active compounds read low 0.985 | S. cerevisiae deletion strains, locus YMR058W, strain fet3, active compounds read low 1.01 | S. cerevisiae deletion strains, locus YMR078C, strain ctf18, active compounds read low 0.974 | S. cerevisiae deletion strains, locus YMR125W, strain sto1, active compounds read low 1.03 | S. cerevisiae deletion strains, locus YMR129W, active compounds read low 0.987 | S. cerevisiae deletion strains, locus YMR205C, strain PFK2, active compounds read low 1.01 | S. cerevisiae deletion strains, locus YMR223W, strain ubp8, active compounds read low 0.962 | S. cerevisiae deletion strains, locus YMR231W, strain pep5, active compounds read low 0.979 | S. cerevisiae deletion strains, locus YMR263W, strain SAP30, active compounds read low 1.02 | S. cerevisiae deletion strains, locus YMR307W, strain GAS1, active compounds read low 1.13 | S. cerevisiae deletion strains, locus YNL067W, strain RPL9B, active compounds read low 1.02 | S. cerevisiae deletion strains, locus YNL071W, strain lat1, active compounds read low 0.948 | S. cerevisiae deletion strains, locus YNL128W, strain TEP1, active compounds read low 1.02 | S. cerevisiae deletion strains, locus YNL153C, strain GIM3, active compounds read low 1.02 | S. cerevisiae deletion strains, locus YNL209W, strain ssb2, active compounds read low 1 | S. cerevisiae deletion strains, locus YNL233W, strain BNI4, active compounds read low 1.02 | S. cerevisiae deletion strains, locus YNL248C, strain rpa49, active compounds read low 0.993 | S. cerevisiae deletion strains, locus YNL250W, strain rad50, active compounds read low 0.965 | S. cerevisiae deletion strains, locus YNL271C, strain bni1, active compounds read low 0.949 | S. cerevisiae deletion strains, locus YNL298W, strain CLA4, active compounds read low 0.948 | S. cerevisiae deletion strains, locus YNL307C, strain MCK1, active compounds read low 0.969 | S. cerevisiae deletion strains, locus YNL322C, strain KRE1 (second series), active compounds read low 0.998 | S. cerevisiae deletion strains, locus YNL322C, strain KRE1, active compounds read low 1.02 | S. cerevisiae deletion strains, locus YNR049C, strain mso1, active compounds read low 1.01 | S. cerevisiae deletion strains, locus YNR052C, strain pop2, active compounds read low 0.982 | S. cerevisiae deletion strains, locus YOL006C, strain TOP1, active compounds read low 0.989 | S. cerevisiae deletion strains, locus YOL012C, strain htz1 0.952 | S. cerevisiae deletion strains, locus YOL147C, strain pex11, active compounds read low 0.986 | S. cerevisiae deletion strains, locus YOR001W, strain rrp6, active compounds read low 0.957 | S. cerevisiae deletion strains, locus YOR061W, strain CKA2, active compounds read low 1.01 | S. cerevisiae deletion strains, locus YOR069W, strain VPS5, active compounds read low 1.01 | S. cerevisiae deletion strains, locus YOR070C, strain gyp1, active compounds read low 0.999 | S. cerevisiae deletion strains, locus YOR080W, strain dia2, active compounds read low 1.01 | S. cerevisiae deletion strains, locus YOR083W, strain WHI5, active compounds read low 0.915 | S. cerevisiae deletion strains, locus YOR106W, strain vam3, active compounds read low 0.95 | S. cerevisiae deletion strains, locus YOR136W, strain idh2, active compounds read low 0.978 | S. cerevisiae deletion strains, locus YOR144C, strain elg1, active compounds read low 0.987 | S. cerevisiae deletion strains, locus YOR184W, strain ser1, active compounds read low 0.965 | S. cerevisiae deletion strains, locus YOR265W, strain rbl2, active compounds read low 0.996 | S. cerevisiae deletion strains, locus YOR270C, strain vph1, active compounds read low 0.973 | S. cerevisiae deletion strains, locus YOR290C, strain snf2, active compounds read low 0.999 | S. cerevisiae deletion strains, locus YOR316C, strain cot1, active compounds read low 0.983 | S. cerevisiae deletion strains, locus YPL051W, strain arl3, active compounds read low 0.982 | S. cerevisiae deletion strains, locus YPL055C, strain LGE1, active compounds read low 1.03 | S. cerevisiae deletion strains, locus YPL078C, strain atp4, active compounds read low 1 | S. cerevisiae deletion strains, locus YPL106C, strain sse1, active compounds read low 0.947 | S. cerevisiae deletion strains, locus YPL240C, strain hsp82, active compounds read low 0.994 | S. cerevisiae deletion strains, locus YPL241C, strain CIN2, active compounds read low 0.982 | S. cerevisiae deletion strains, locus YPR119W, strain clb2, active compounds read low 0.979 | S. cerevisiae deletion strains, locus YPR141C, strain kar3, active compounds read low 0.948 | S. cerevisiae deletion strains, locus YPR163C, strain tif3, active compounds read low 0.984 | S. cerevisiae deletion strains, locus YPR167C, strain met16, active compounds read low 0.987 | S. cerevisiae deletion strains, strain wtn01, active compounds read low 0.987 | S. cerevisiae strains, strain wild type, active compounds read low 1.01
